# Laboratory results from the supplement of paper PMC11417369.
# Whole data set: some 25,000 sequences, median “ln(normalized median fluorescence intensity)” near 7.1, cut for the highest 2% near 10. The sample as a whole holds a higher share of the highest values than the screen did.
# Test system: PfSIP2 AP2 domain 1 (GST-tagged)
# Test: gcPBM binding intensity (ln(normalized median fluorescence intensity)); higher = stronger DNA binding
# Procedure, shortened: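 Plasmodium falciparum DNA-binding domains carrying a GST tag were expressed in E. coli and applied for 1 h, at about 25 μg on average, to an Agilent 4 × 180k array. The array held primer-extended double-stranded 36-bp intergenic genomic probes together with negative controls, and binding took place in 1× PBS with 1% milk, 0.2 mg/ml BSA, 0.5% salmon testes DNA and 0.03% Triton X-100. An Alexa488 anti-GST antibody detected bound protein, and the array was scanned at 488 nm. Binding intensity is taken as the highest Masliner-normalised natural-log median intensity across replicate spots of either probe orientation.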
row,Sequence,gcPBM binding intensity (ln)
1,GAAAGGAAAAGTTGAACACACAAAGTAAACTATAAG [CACACA_site3535],6.7
2,ATAATGAACAAAGTAGTGCACTTTCCTTATCTTTTC,10.9
3,CCCCATATAATGAACACACACACTCCTCATAATTAA [CACACA_site628],7.15
4,ATTATGCACCAACACACACACACACCCCTAAAAAAT [CACACA_site2568],10.8
5,TTTCTTTATTTATAATAATTTTTTATTAAAAATAGA [CACACA_negctrl_site1610],6.78
6,ACATATATATATATTACACACACACTAATAAAATAA [CACACA_site7920],7.24
7,AATATTTGCCTATGTTGTACTGACATTTTTTTAAGT [XGTACX_site6836],7.06
8,AAGGAAAACAATAGGTGTACCAAACGTCCTAGGAAC [XGTACX_site5732],6.7
9,TATATATATATATGAGTGCATATGTGTAATATAAAA,9.27
10,ATACGATTGCAGTCAAAAAGGAAAATATAAAAAAAG [XGTACX_negctrl_site124],7.29
11,TTTTACGTGAGTAATACACACATATAAGTTTATATA [CACACA_site4120],6.74
12,CATAAGAAAATAAAAACATGCACATAAGAAATATAC [TGCATGCA_site842],7.97
13,TTATATAGGCAGATGGTGCATCTATTTATAAGCAAC,10.7
14,GATTTTTAAAATATCACACATAAAAAAAAAAAAAAA [CACACA_site5516],6.96
15,TATATATGCATTAAAGTGTTTTTTTTTTTTTTTTTT [CACACA_negctrl_site1353],7.72
16,AATATATAAACACGTACACACACATATATGTATATA [CACACA_site9168],7.39
17,ACATATATATATTTATATATATATATATATATGTGA [CACACA_negctrl_site613],7.44
18,TATATATATATATAATGTACTTATATTTTTTTGAGG [XGTACX_site2638],9.46
19,TGTCTTGTAAATTATTGTACTATTTAAAGTATACAA [XGTACX_site7864],7.21
20,ATATTTTTATTAGTAGTGCAATTTAGTGTATATATA [GTGCAC_site9542],8.39
21,TAAAAAATTATTAAACGTACGAGACTTTTTATCAGT [XGTACX_site2219],7.05
22,ATTTTTTTTTTTTTTTTGGGGGGGTATACTTTTAAA [CACACA_negctrl_site1020],10.7
23,ATGCATAAAAGAAATACACACATAAATATATAAATA [CACACA_site2163],7.02
24,TATGAGAAAAAAAGTACATGCACAAAATGTATATGT [TGCATGCA_site789],7.3

row,Sequence,gcPBM binding intensity (ln)
1,GTCAAATTTTTGTGCACACATATATAGTTATTATTA [CACACA_site2241],10
2,TGTTGTATATCTCTATATAGCTATATTGTATATATA [TGCATGCA_negctrl_site323],6.97
3,CCAACATGCCCACGCACACACAAAAAAAGCATGCAT [CACACA_site4217],7.23
4,TCTACAAAATTATCATGTACATATTATTATAATTAT [XGTACX_site6585],7.28
5,TGGGAAAAAATATATGCACACCCCCCAAAAAAAAAA [CACACA_site8696],10.8
6,TATATATATAAATGAATGCACTTTAGAAAAAAGTAC,8.52
7,ATATTACAAATATAATGTACAAAATATAAATATGCA [XGTACX_site8106],6.85
8,AGGTTATAAATAAATACACACATACAAAAATATGAC [CACACA_site4773],6.94
9,TATAATATTTGGTGCACACAAATTAACAACTGTTTA [CACACA_site3742],11.7
10,TGTGCATAAATTTATGCACACATAAAAAAAAAAAAA [CACACA_site8954],9.95
11,TTGTTTATCAACAGCACACACAACAACAACAACAAC [CACACA_site458],7.25
12,ATGGTGCAACATTATGCACACCGTTAAATAACTAAT [CACACA_site9280],11.8
13,TATATAATATAATTGACATGCAACCATTTTCGTGAA [TGCATGCA_site458],6.84
14,TATATACATATATGCACACAAAAAAATATATATTTT [CACACA_site1729],7.3
15,GTATGTAATATTTTAGTGCAAAAAAAAAAAAAAAAA [GTGCAC_site9790],8.3
16,CTATTAAAAAAATTATGTACACAACGTCTCTATATA [XGTACX_site4813],7.01
17,ACTCTATACATCTAATGTACATGGAAAAAAAAATTC [XGTACX_site733],7.28
18,CCATTAAGACACATTGCACACGTGCACCCATAGAAA [CACACA_site4388],12.4
19,TATATATTATGACCACCACACACCTATACACATAAC [CACACA_site8773],7.3
20,GGACAAGAATAGTGCACATGCAATGTTATTTTTTAT [TGCATGCA_site450],10.9
21,AAAAAAAAAAAAGAAAAATATATATATAAATAAATA [GTGCAC_negctrl_site569],6.98
22,TTTAATCATATGTTATATAATAAGCCCCCCCCCCAA [CACACA_negctrl_site486],10.2
23,CATAAATAAGCTTTAGTGCATTATATTTAAATTTTT,7.29
24,ATATATATATGTTAGGTGCATATATATTTTGTGGAT [GTGCAC_site9964],9.6

row,Sequence,gcPBM binding intensity (ln)
1,TTTCATATATATGAAACACACAAAGGAAAAAAAATT [CACACA_site4144],7.23
2,GTAGATATTTATTGAGTGCATGTTATAAAGGGAAAA [GTGCAC_site9481],9.62
3,GATGAGGACAAACACACACACATAAGTTGATACATA [CACACA_site3424],7.27
4,TTTTTTTTTTTCTTTGCACACAGATAACTTGAAATT [CACACA_site2184],7.2
5,ATATGACATAAAACATGTACATGTTCATAAATATAT [XGTACX_site1923],7.07
6,TAAAAATAAATAAATACATGCACCAAAAATAAATTT [TGCATGCA_site801],10.2
7,AAAAATTTAATTATTTGTACATAAAATACATTTCTG [XGTACX_site791],6.81
8,CATATATAAATATGTATGCACTTTAACAAAATGTAT,7.74
9,CTATTTTATATGTGCACACATATACACCCACAAATA [CACACA_site1131],9.31
10,TTACACATGTATTTGGTGCATGTTGTTAACAAAATA,9.57
11,TTCTATTTGTAAAATTGTACAAAATAAATAACAAAA [XGTACX_site1007],7.04
12,ATATGTAAAATATGGTGTACAATCAAATAAAAAAAA [XGTACX_site6270],7.16
13,TATGTAAAAAGAGAAAAAAAAAAGAACGATAATTTC [CACACA_negctrl_site946],6.58
14,TTTTTTTGTTAAAAGGTGCTAATATATATAAGTGCT,9.03
15,TTTGTTTTTCATAGTGCACACATAACCAAAAATAGT [CACACA_site9030],10.5
16,ATAAATAATATATATACACACATATCTATACATATT [CACACA_site487],7.05
17,TTTTGTTACTTTTATGTGCACTTATAAAACGAACTA [GTGCAC_site9551],10.3
18,TGAGCACAAATACAGGTGCATATAAAATATATGACG,10.5
19,TATATATATACTTAATGTACATATATATATATATAT [XGTACX_site3102],9.75
20,TTTTTTTTTTTTTTGGTGCAGTTCACATATTATATA [GTGCAC_site9996],9.48
21,TCATAGGGGTAGAAGGTGCAATAAAAAAGAAGAAAA,10.7
22,TATATATATATAGACACACACACACCCATATATATA [CACACA_site4117],9.12
23,ATGATATATTTAATAGTGCACTAATTAAAATTATTA [GTGCAC_site9418],11
24,TTAATATTGTATTTCACACATAATTTAATATACTCA [CACACA_site5678],6.87

row,Sequence,gcPBM binding intensity (ln)
1,TTTTTGTTATTATGTGTGCACATATATATATATATA,9.79
2,GCACAAATATATATATATATATATATATATATATAT [GTGCAC_negctrl_site661],9.36
3,GAAATAAAAAGAAATGCATGTAATTTTTTTTTTTTT [TGCATGCA_site928],6.71
4,ATTTTCATGATAAAGGTGCAATTATTTTTATAAGAA,10.8
5,GAAAATATTAAATGAAGTACAATATTTATGTTACTT [XGTACX_site8737],6.71
6,CCCCCCCACGAACACACACACATACATACCACATAT [CACACA_site7149],9.05
7,AGGATAACATACAAAAGTACATAAAACTAAAAAAAC [XGTACX_site26],7.32
8,ATATTTATTTTATAAAGTACTAAAAAATATATTATA [XGTACX_site8522],6.9
9,AAAATTATTTAGTAAGTGCAAAAAAAAAAAAAAAAA,8.21
10,CGTTATATAATAAAGGTGCATAGATATATCATTATA [GTGCAC_site9774],10.5
11,GTATAATATTTTAATGCACACACACTAATAAAAAAA [CACACA_site8939],7.65
12,ATAGAACAATTCAGAAGTACATAAAAAGAAAAATTT [XGTACX_site3015],6.9
13,TATATTTTTATGTGTGTGCACAAAATAACAAAATAT [GTGCAC_site9596],9.36
14,TTAAAAAAGTAATTAACACACAATAATGTAATGCAT [CACACA_site4176],6.72
15,CAGTTGTTAATTTGTGTGCACCAAATATTATACATA,11.2
16,GATGTATAAAATAATACATGCATGTCCTACATATAT [TGCATGCA_site155],6.89
17,TATATATTAATCAAAGTGCAATAATAAAATAAAAGT [GTGCAC_site9490],8.38
18,CCATGTCACAATTTTTCACACACAAAATTTATATAC [CACACA_site8628],7.39
19,TGCCCTTTGGTTATAACACACATGCACCCGTAAATA [CACACA_site3842],11.9
20,TATTTTATCATTTGCACACGCACACCCACATAAAAA [CACACA_site354],8.03
21,TAAGAAATAAATAGTACACACATAGACACACGCACA [CACACA_site6821],8
22,AAAATATAATATATTGCACACAAAAAGTGAATTATT [CACACA_site8489],6.95
